# Measurements: PubChem BioAssay AID624330 (Southern Research Specialized Biocontainment Screening …, 2012)
# Out of some 340,000 compounds screened, about 2,100 (0.62%) were called active.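 How the source made its calls: active means first-screen hits whose inhibition reached a set limit at any dose in the follow-up dose series; inconclusive means inhibition above the set first-screen limit but never retested; inactive means the rest.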 These entries were drawn from the full list. Entries with a potency or affinity are not part of this list.
# Molecular target: Rac GTPase-activating protein 1 (Homo sapiens) (UniProt Q9H0H5)
# Test: MgcRacGAP GTPase-activating activity inhibitors, confirmation, biochemical, ADP Hunter fluorescence, primary and confirmatory (AID 624330);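 further: fluorescence reports GDP produced by GAP-driven GTP hydrolysis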
# Conditions: MgcRacGAP-stimulated Rac1 GTP hydrolysis, at 30 µM, hits give high values, GST-tagged Rac1 F28L mutant substrate
# Rac GTPase-activating protein 1 (Homo sapiens), sequence (Q9H0H5 whole entry, looked up): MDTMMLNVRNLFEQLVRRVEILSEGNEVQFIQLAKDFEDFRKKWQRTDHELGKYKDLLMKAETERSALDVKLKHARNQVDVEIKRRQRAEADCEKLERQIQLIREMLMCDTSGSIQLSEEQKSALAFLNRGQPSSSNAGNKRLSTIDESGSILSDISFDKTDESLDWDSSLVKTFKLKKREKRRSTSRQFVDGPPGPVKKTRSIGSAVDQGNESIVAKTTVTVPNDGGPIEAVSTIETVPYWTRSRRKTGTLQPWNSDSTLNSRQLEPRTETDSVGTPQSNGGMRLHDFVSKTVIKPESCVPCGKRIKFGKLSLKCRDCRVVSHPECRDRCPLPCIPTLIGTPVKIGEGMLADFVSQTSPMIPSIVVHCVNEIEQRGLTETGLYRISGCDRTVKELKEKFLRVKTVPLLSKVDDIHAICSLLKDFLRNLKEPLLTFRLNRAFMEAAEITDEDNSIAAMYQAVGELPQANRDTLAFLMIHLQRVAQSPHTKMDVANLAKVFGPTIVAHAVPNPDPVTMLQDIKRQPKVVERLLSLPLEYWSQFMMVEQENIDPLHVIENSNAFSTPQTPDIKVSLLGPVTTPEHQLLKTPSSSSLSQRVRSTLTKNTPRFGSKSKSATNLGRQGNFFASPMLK
row,Compound,inhibition
1,Cc1ccc(N2C(=O)c3ccc(C(=O)N4CCOCC4)cc3C2=O)cc1C,-11.3% (inactive)
2,O=C(COC(=O)c1ccc(O)cc1O)c1ccc(Cl)cc1,2.91% (inactive)
3,CCCOP(=O)(c1ccc(N(C)C)cc1)C(O)c1ccccc1OC (stereo unspecified),4.57% (inactive)
4,Nc1ccc2c(c1)C(=O)c1ccccc1-2,18.2% (inactive)
5,Nc1ccc2c(c1)C(=O)c1ccc(N)cc1-2,22.8% (inactive)
6,Nc1cc2c(cc1Cl)-c1ccc(Cl)cc1C2=O,3.85% (inactive)
7,Nc1ccc2c(c1)C(=O)c1cc(Cl)c(Cl)cc1-2,7.4% (inactive)
8,CCOC(=O)C1CCN(CCC(=O)Nc2ccccc2)CC1,12.6% (inactive)
9,Cc1cccc(NC(=S)NCc2cccs2)c1,9.05% (inactive)
10,O=C(/C=C/c1ccc(F)cc1)NC(Cc1c[nH]c2ccccc12)C(=O)O (stereo unspecified),-4.83% (inactive)
11,COc1cc(C(=O)N[C@@H](Cc2c[nH]c3ccccc23)C(=O)O)cc(OC)c1OC,1.53% (inactive)
12,Cc1nn(-c2ccccc2)c(NC(=O)c2cccs2)c(-c2ccccc2)c1=O,0.27% (inactive)
13,Cc1cccc(NC(=O)N2CCCCCC2)c1,4.32% (inactive)
14,CCc1cc2c(SCc3ccc(C(=O)OC)o3)ncnc2s1,7.63% (inactive)
15,CC(=O)NN1C(=O)/C(=C\c2ccc(Cl)cc2)SC1=S,7.77% (inactive)
16,O=C1/C(=C\c2ccc(O)cc2)SC(=S)N1c1cccnc1,2.66% (inactive)
17,COc1cccc(/C=C2\SC(=S)N(NC(=O)c3ccncc3)C2=O)c1,15.5% (inactive)
18,CCOc1cc(/C=C2\SC(=S)N(Nc3ccccc3)C2=O)ccc1O,11.1% (inactive)
19,CC(=O)NN1C(=O)/C(=C\c2ccc(C)cc2)SC1=S,9.68% (inactive)
20,O=C(NN1C(=O)/C(=C/c2cccs2)SC1=S)c1ccncc1,8.88% (inactive)
21,COc1cc(/C=C2\SC(=S)N(Nc3ccccc3)C2=O)cc(OC)c1OC,11.2% (inactive)
22,O=C1/C(=C\c2ccc(O)cc2)SC(=S)N1Cc1ccccc1,10.6% (inactive)
23,N/C(=N\OC(=O)Cc1ccc(-c2ccccc2)cc1)c1cccnc1,5.49% (inactive)
24,CCNC(=S)N1C2CCC1CC(NC(=O)NC1CCCCC1)C2 (stereo unspecified),1.32% (inactive)

row,Compound,inhibition
1,c1ccc(-n2ncc3c(N4CCN(CCOc5cccc6ccccc56)CC4)ncnc32)cc1,-0.49% (inactive)
2,CCCCOC(=O)c1cc(Cl)c(O)c(OC)c1,13.4% (inactive)
3,CC(NC(=O)c1ccc(F)cc1)c1ccc(F)cc1 (stereo unspecified),4.7% (inactive)
4,O=C(Nc1ccccc1)C(Cc1ccccc1)c1ccccc1 (stereo unspecified),-2.68% (inactive)
5,CCOc1ccc(N2CC(C(=O)Nc3cc(OCC)c(N4CCOCC4)cc3OCC)CC2=O)cc1 (stereo unspecified),2.59% (inactive)
6,CCN1CCN(C(=O)C2(NC(=O)Nc3ccccc3Cl)CCCCC2)CC1,2.74% (inactive)
7,O=c1ccc(-c2ccccc2)no1,1.17% (inactive)
8,Cc1ccc(S(=O)(=O)CCC(=O)OCC(=O)Nc2cc(F)ccc2C)cc1,1.06% (inactive)
9,CCOC(=O)CC1C(=O)NCCN1S(=O)(=O)c1cccc(C(F)(F)F)c1 (stereo unspecified),7.16% (inactive)
10,O=C(Nc1ncnc2sc3c(c12)CCCC3)c1ccncc1,-0.48% (inactive)
11,O=C(NN1C(=O)/C(=C/c2cccc(O)c2)SC1=S)c1ccccc1O,5.04% (inactive)
12,O=C(O)c1ccc(/C=C2\SC(=S)N(NC(=O)c3ccccc3)C2=O)cc1,8.51% (inactive)
13,Cc1ccc(/C=C2\SC(=S)N(CCC(=O)NNC(=O)c3ccc(O)cc3)C2=O)cc1,6.6% (inactive)
14,COc1cc(/C=C2\SC(=S)N(NC(=O)c3ccccc3OC)C2=O)ccc1O,8.13% (inactive)
15,O=C(NN1C(=O)/C(=C/c2ccc(O)cc2)SC1=S)c1cccc(O)c1,30.8% (inactive)
16,O=C(CCCN1C(=O)/C(=C\c2ccccc2)SC1=S)Nc1ccc(O)cc1C(=O)O,12.8% (inactive)
17,CCOC(=O)CSc1nc2cc(S(=O)(=O)Nc3ccccc3OC)ccc2o1,5.81% (inactive)
18,Clc1cccc(CSc2ncnc3c2ncn3C2CCCCO2)c1 (stereo unspecified),2.71% (inactive)
19,NS(=O)(=O)c1ccc(CCNC(=O)CN2CCN(Cc3cccc4ccccc34)CC2)cc1,3.28% (inactive)
20,O=C1NC(=S)S/C1=C\c1cccc([N+](=O)[O-])c1,11.9% (inactive)
21,O=C(O)/C=C/c1ccc([N+](=O)[O-])o1,12.4% (inactive)
22,Cc1cc2[nH]c3ccccc3c2cn1,17% (inactive)
23,COC(=O)c1c(NC(=O)C2CCCCC2)sc2c1CCN(C(C)C)C2,8.85% (inactive)
24,CC(=O)N1CCN(CC(O)COc2ccc(OCc3ccccc3)cc2)CC1 (stereo unspecified),3.99% (inactive)

row,Compound,inhibition
1,O=C(c1ccccc1)N1CCN(CC(O)COc2ccc(Br)cc2)CC1 (stereo unspecified),1.08% (inactive)
2,CCN1CCN(CC(O)COc2cccc(OC)c2)CC1 (stereo unspecified),8.83% (inactive)
3,CCOC(=O)N1CCN(CC(O)COc2c(C)cc(C)cc2C)CC1 (stereo unspecified),3.3% (inactive)
4,Cc1cccc(C)c1OCC(O)CN1CCN(C(=O)c2ccccc2)CC1 (stereo unspecified),-23.8% (inactive)
5,COc1cccc(OCC(O)CN2CCOCC2)c1 (stereo unspecified),6.97% (inactive)
6,CCN(CC)CCNC(=O)NC(=O)c1ccc(Cl)cc1,-9.05% (inactive)
7,O=C(NCc1ccccc1F)C(=O)NCC1OCCCN1S(=O)(=O)c1cccs1 (stereo unspecified),-0.33% (inactive)
8,COc1ccc(NC(=O)COc2nsnc2N2CCCCC2)cc1,17.2% (inactive)
9,Cc1ccc(N(Cc2ccc(C(=O)NCC3CCCO3)cc2)S(C)(=O)=O)cc1C (stereo unspecified),-2.07% (inactive)
10,CC(=O)NC1C(Oc2ccc(C=O)cc2)OC(COC(C)=O)C(OC(C)=O)C1OC(C)=O (stereo unspecified),0.46% (inactive)
11,COc1ccc(O[C@@H]2O[C@H](COC(C)=O)[C@@H](OC(C)=O)[C@H](OC(C)=O)[C@H]2NC(C)=O)cc1,5.33% (inactive)
12,O=C(NCc1ccc(F)cc1F)Nc1cnccc1C(F)(F)F,0.3% (inactive)
13,CC1(c2nnc(-c3ccccc3)o2)CC(c2c(Cl)cccc2Cl)=NO1 (stereo unspecified),7.59% (inactive)
14,Cc1ccc(/C=N/N2CCN(c3ccccc3)CC2)cc1,14.1% (inactive)
15,C(=N\N1CCN(c2ccccn2)CC1)/c1ccccn1,13.7% (inactive)
16,Cc1ccc(/C=N/N2CCN(c3ccccn3)CC2)cc1,6.1% (inactive)
17,C(=N\N1CCN(c2ccccc2)CC1)/c1ccccc1,9.75% (inactive)
18,COc1ccc(CCNC(=O)C2CCN(S(=O)(=O)c3ccc(OC)c(OC)c3)CC2)cc1OC,1.02% (inactive)
19,CCCOc1ccc(C2C(C(=O)c3ccc(C)o3)=C(O)C(=O)N2Cc2ccco2)cc1 (stereo unspecified),9.74% (inactive)
20,O=[N+]([O-])c1ccc(NN=C(C2CC2)C2CC2)c([N+](=O)[O-])c1,9.77% (inactive)
21,COC(=O)c1sc2nc(-c3ccccc3)nc(N3CCN(C)CC3)c2c1C,6.27% (inactive)
22,COc1ccccc1N1C(=O)CC(Sc2ccccc2N)C1=O (stereo unspecified),2.06% (inactive)
23,COc1ccc(C(=O)Nc2c(O)ccc3ccccc23)cc1OC,9.73% (inactive)
24,COc1ccc(Cc2c3cc(OC)c(OC)cc3cc[n+]2C)cc1OC,-5.7% (inactive)

row,Compound,inhibition
1,COc1cc2ccc(=O)oc2cc1O,16.3% (inactive)
2,COc1cc2ccc(C(C)=O)c(O)c2cc1OC,8.81% (inactive)
3,O=C(CN(Cc1ccc(Cl)cc1)C(=O)CN1C(=O)COc2ccccc21)NC1CCCC1,8.29% (inactive)
4,O=C(Nc1cccc(F)c1)Nc1ccc(Cl)cn1,0.09% (inactive)
5,CC(=C/c1ccccc1)/C=N/N1CCN(Cc2ccc(C)cc2)CC1,7.95% (inactive)
6,CCOC(=O)[C@H](O)[C@@H](O)c1cccc([C@H](O)[C@@H](O)C(=O)OCC)c1,11.8% (inactive)
7,CN(Cc1ccccc1)C(=O)c1cc(-c2ccc(Br)cc2)on1,7.89% (inactive)
8,Cc1ccc(CSc2nnc(NC(=O)Cn3cnc4ccccc4c3=O)s2)cc1,-8.67% (inactive)
9,CCOC(=O)c1c(-c2ccc(-c3ccccc3)cc2)csc1NC(=O)CCN1CCOCC1,-2.88% (inactive)
10,CCOC(=O)c1c(-c2ccccc2)csc1NC(=O)CCN1CCOCC1,18.3% (inactive)
11,COC(=O)Cn1c(=NC(=O)C2COc3ccccc3O2)sc2cc(S(N)(=O)=O)ccc21 (stereo unspecified),3.94% (inactive)
12,COC(=O)c1cc(-c2ccc(Cl)cc2)n(-c2ccc(S(N)(=O)=O)cc2)n1,5.18% (inactive)
13,O=S(=O)(N/N=C/c1ccc2c(c1)OCCO2)c1ccccc1,9.57% (inactive)
14,COC(=O)c1cc(S(=O)(=O)NCc2ccccc2)c[nH]1,11.6% (inactive)
15,COc1cc(O)cc2cc3c(c(O)c12)C(=O)CC(C)(O)O3 (stereo unspecified),-0.09% (inactive)
16,CCOc1ccc(S(=O)(=O)n2c([N+](=O)[O-])cnc2C)c(C)c1C,6.34% (inactive)
17,Cc1[nH]c(=S)c(C#N)c(C)c1CC(=O)c1ccc(Br)cc1,8.21% (inactive)
18,O=C(CN1C(=O)c2ccccc2S1(=O)=O)c1ccc(F)c(F)c1,-3.06% (inactive)
19,O=C(CN1C(=O)c2ccccc2S1(=O)=O)c1ccccc1,8.2% (inactive)
20,COCCN(C(=O)CSc1nnc(C)n1-c1ccccc1)c1c(N)n(Cc2ccccc2)c(=O)[nH]c1=O,9.16% (inactive)
21,Cc1cc(OCC(=O)NCc2ccccn2)c2c(C)cc(=O)oc2c1,2.23% (inactive)
22,CN(C)C/C=C(/c1ccc(Br)cc1)c1cccnc1,3.6% (inactive)
23,CN(C)CCCO/N=C(\c1ccccc1)c1ccncc1,24.4% (inactive)
24,CC(C)c1ccc(NC(=O)NCc2ccccn2)cc1,8.07% (inactive)
